# NS1 inh – qHTS Assay for Inhibitors of Influenza NS1 Protein Function | 0.4% of 270,000 active | AID 2326, 2010 | Potency, µM (top dose mostly 46.1 µM); calls by dose curve; further: actives are rising curves; nearly all actives have a fitted effect of over 50% in size
#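 Read-out: OD600 growth recovery of NS1-expressing budding yeast. Cells grown overnight at 30C in -URA glucose medium, washed, resuspended and diluted 1:100 in 2% galactose assay medium, pH 6.0. Same strain lacking NS1 served as positive control.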
# Shiga toxin inh – A qHTS for Small Molecule Inhibitors of Shiga Toxin. 9.2% of 290,000 active. inhibition, % at 38.7 µM. Vero cells, Shiga toxin protein synthesis inhibition reporter; in the data active means inhibition mostly above about 28%, no sharp cut-off; inactive means mostly below about 43%
# CHX counter – Cycloheximide Counterscreen for Small Molecule Inhibitors of Shiga Toxin. cell reporter, cycloheximide protein synthesis inhibition counterscreen. max response, %. 12% of 300,000 active. AID 2314, 2010; in the data active means max response mostly above about 13%, no sharp cut-off; inactive means mostly below about 14%; further: read at 38.3 µM for the half of the compounds with a filed dose
# Pf growth 48h – Primary qHTS for delayed death inhibitors of the malarial parasite plastid, 48 hour incubation; P. falciparum luciferase growth in erythrocytes, 48 h; Potency, µM (top dose mostly 28.7 µM), actives largely listed as inhibitors; 5.9% of 310,000 active; AID 504832, 2011
#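 A one-generation exposure of luciferase-tagged malaria parasites in RPMI 1640/Albumax erythrocyte culture, 37 C and 5% CO2. Inhibition is inferred from decreased luminescence after adding detection reagent.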
# Pf growth 96h – Primary qHTS for delayed death inhibitors of the malarial parasite plastid, 96 hour incubation; 6.9% of 320,000 active; P. falciparum luciferase reporter growth, 96 h; Potency, µM (top dose mostly 28.7 µM), hits mostly inhibitors; AID 504834, 2011
#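 P. falciparum expressing integrated firefly luciferase grown in erythrocytes (2% hematocrit, 0.05% parasitemia final) with compounds for 96 hours at 37 C, 5% CO2. Growth inhibition read as loss of luminescence after adding luciferase detection reagent.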
# Hits are given with their value; i = inactive; ? = inconclusive; nt = no result given; [ ] = dose if it differs, or a comment. Only some compounds are listed: those with a hit (about 21% of all), similar ones and a draw of the others. Unless noted, the call rests on the fitted dose curve; in most records, active means well fitted inhibition curve with a large enough effect; inconclusive means small, poorly fitted or top-dose-only effect, or another doubt; inactive means no such curve, though single readings can be large or run the other way.
SMILES,NS1 inh,Shiga toxin inh,CHX counter,Pf growth 48h,Pf growth 96h
CCC(C)C(=O)Nc1nccs1 (stereo unspecified),i,i,16,i,i
CC(OC(=O)c1oc2ccccc2c1COc1ccccc1)C(=O)NC(N)=O (stereo unspecified),i,i,i,i,i
N[C@@H](C(=O)O)c1ccc(O)c(C(=O)O)c1,nt,i,i,nt,nt
CCOC(=O)c1c(NC(=O)c2ccc(Br)o2)sc(C)c1CC,i,i,i,i,i
Cc1ccc(C(=O)Nc2cnc3ccccc3c2)cc1,i,i,i,nt,i
N#C/C(=C\c1ccccc1C(F)(F)F)C(=O)Nc1ccccc1,i,i,17,i,i
COc1ccc2nc(SCC(=O)NCC3CCCO3)c(C#N)cc2c1 (stereo unspecified),i,i,i,i,2.1µM
COc1ccc(CNC(=O)C(c2ccco2)N(C(=O)c2csnn2)c2cccc(C)c2C)cc1 (stereo unspecified),i,i,i,?,?
COc1cc(/C=N/N=C/c2c[nH]c(=O)c(C#N)c2Nc2ccccc2)ccc1O,i,i,i,i,i
COc1ccc(C(=O)c2sc3nc(-c4ccccc4)ccc3c2N)cc1OC,i,i,i,i,?
COc1ccc2oc(C(=O)N3CCCc4ccccc43)c(C)c2c1,nt,nt,nt,?,i
CN(C)S(=O)(=O)c1ccc(Nc2ccc(-c3ccc4c(c3)OCCO4)nn2)cc1,i,i,i,?,5.9µM
CCCOc1cccc(C(=O)NCCNC(=O)c2cnccn2)c1,i,i,i,i,i
O=C(O)c1cc(NN=Nc2ccc(Br)cc2)cc([N+](=O)[O-])c1,i,i,i,i,?
CC(NS(=O)(=O)c1ccc2c(c1)CC(=O)N2C)c1ccccc1 (stereo unspecified),i,i,i,i,?
COc1cc2c(cc1OC)CN(C(=O)COc1ccccc1C#N)CC2,i,i,22,?,?
CCCCNC(=S)NNC(=O)CCn1nc(C)c(Br)c1C,i,i,i,?,?
COc1ccc(Oc2ccc(N/C=C3\CCCC3=O)cc2)cc1,i,i,i,?,?
O=C1NC(=O)/C(=C/c2ccc(O)cc2)S1,i,75,36,i,i
COc1ccccc1N(C)S(=O)(=O)c1ccc(C(=O)Nc2nccs2)cc1,nt,nt,nt,15µM,?
S=C(NNc1ccnc2cc(Cl)ccc12)Nc1ccccc1Cl,?,i,23,?,i
O=c1cc(-c2ccccc2)c2ccc(O)c(CN3CCCCC3)c2o1,?,i,i,10µM,i
O=C(Nc1cc2c(cc1Cl)OCCCO2)c1ccc(F)cc1,i,113.8,89.1,i,i
C=CCc1cccc2cc(C(=O)OCC(=O)c3ccccc3)c(=O)oc12,i,i,i,i,nt
COc1ccccc1NC(=O)C1=C(C)NC(=O)NC1c1ccccc1[N+](=O)[O-] (stereo unspecified),nt,45.4,30.2,?,?
SMILES,NS1 inh,Shiga toxin inh,CHX counter,Pf growth 48h,Pf growth 96h
CN(C)CCNc1nc2sc3c(c2c(=O)n1CCc1ccccc1)CCCCC3,i,i,i,2.1µM,2.3µM
N=c1c2c3c(sc2ncn1Cc1ccco1)CCCCC3,i,i,21,i,?
Cc1ccc(-c2nnc3sc(CCc4ccccc4)nn23)cc1,i,47,19,?,i
COc1ccccc1N1CCN(C(=O)c2ccc([N+](=O)[O-])s2)CC1,i,i,i,i,?
Cc1c(C(=O)NCCCN2CCCC2=O)oc2ccccc12,i,72,27,i,?
COc1cccc(C(=O)Nc2cccc3c2ccc2cccn23)c1,nt,i,i,?,?

# Assay outcomes as filed in PubChem BioAssay.
